From PubChem BioAssay
Calls of active or inactive are those of the source.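 The calls were made as follows: active = growth inhibition above 50% at the single 2 µM test dose, taken to imply half-maximal potency below 2 µM; inactive = the rest.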

assay: antimalarial activity against Dd2 strain (AID 2302);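 also: 0% = DMSO untreated growth and 100% = chloroquine plus artemisinin killed control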; conditions: P. falciparum Dd2 in RBCs, LDH growth readout, 72 h; at 2 µM; hits give high values

Growth inhibition, inactive:
O=C(Nc1ccc(Cl)c(Cl)c1)N[C@H]1CCN(CCCCCNC(=O)[C@@H]2C[C@H]2c2ccc(Cl)c(Cl)c2)C1 8%
CCOC(=O)c1ccc(COc2ccc(C)nc2)cc1 -7%
CC(=O)Oc1cc(C(=O)Nc2ccc(Cl)cc2)cc2ccccc12 47%

Growth inhibition, active:
O=C(N[C@@H](Cc1ccccc1)C(=O)NC1CCCCC1)c1ccc(O)c(-c2ccc(Cl)c(Cl)c2)c1 99%
O=[N+]([O-])c1ccc2nc(Nc3cccc(C(F)(F)F)c3)c(Nc3cccc(C(F)(F)F)c3)nc2c1 99%
C[C@H](Cc1ccc(CCc2ccc(C[C@@H](C)NC[C@H](O)c3cccc(Cl)c3)cc2)cc1)NC[C@H](O)c1cccc(Cl)c1 92%
COc1ccc2nccc([C@@H](O)CN3CCC(NCc4cc5ccccc5[nH]4)CC3)c2n1 55%
C=CCc1cccc(OC)c1OCCCON1C(N)=NC(N)=NC1(C)C 95%
Cc1ccc2nc(-c3ccc(C=CC(=O)NC4CCN(Cc5ccccc5)CC4)cc3)[nH]c2c1 92%
CCOc1c(OC)ccc2c1CCN(CCN1CCC(CNC(=O)c3ccc(-c4ccc(C#N)cc4)cc3)CC1)C2 61%
Nc1ncc(-c2ccc(F)cc2)c2ccc(-c3cccc(F)c3)cc12 89%
O=C(NCc1ccc(F)cc1)c1cc(Br)cc(N2CCN(c3ccncc3)CC2)c1 59%
O=C(NC1CCN(c2ccnc3cc(Cl)ccc23)C1)c1ccccc1F (centres undefined) 71%
COc1cccc2cc(C(=O)N[C@@H](CC(C)C)C(=O)N[C@H](/C=N/N3CCCC3=O)Cc3ccccc3)oc12 80%
